In PubChem BioAssay (EPA / NIEHS):
Some compounds were tested as several samples or in several runs, with calls that do not always agree. Calls of active or inactive are those of the source. The calls were made as follows: active = hit-call score of the fitted dose curve at least 0.9, where 1 is the maximum; inactive = score below 0.9.

Test system: not listed separately
Assay: ATG_SREBP_CIS: Attagene CIS-FACTORIAL HepG2 Assay for human Sterol Regulatory Element Binding (SREBP) (AID 2282962)
Details: HepG2 Attagene cis-factorial SREBP reporter, mRNA; actives raise or lower the signal
Outline: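 mRNA induction of transfected cis-promoter reporters in HepG2 cells, 24 h post-dose. Detection: RT-PCR with 6-FAM-labelled products, HpaI digest, capillary electrophoresis. DMSO served as negative control and baseline.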

Q: Which outcome does the source give for `O=C(O)C(F)(OC(F)(F)C(F)(OC(F)(F)C(F)(OC(F)(F)C(F)(F)C(F)(F)F)C(F)(F)F)C(F)(F)F)C(F)(F)F` (stereo not given) here?
A: Its outcome is “inactive”.

Q: Which outcome does the source give for `O=C(O)C(F)(F)C(F)(F)C(F)(F)C(F)(F)C(F)(F)C(F)(F)C(F)(F)C(F)(F)Cl` here?
A: Its outcome is “inactive”.

Q: With `c1ccc(-c2ccccc2-c2ccccc2)cc1` as the compound, how does the AC50 read?
A: Its AC50 is 100 µM (active).

Q: Which outcome does the source give for `CNC(=S)NC` here?
A: The outcome was “inactive”.

Q: For `OCCCC(F)(F)C(F)(F)C(F)(F)C(F)(F)C(F)(F)C(F)(F)C(F)(F)F`, which AC50 is on record?
A: The AC50 was 50 µM (active).

Q: And the outcome?
A: Its outcome is “inactive”.

Q: With `CCN(CC)c1ccc2c(C)cc(=O)oc2c1` as the compound, how does the outcome read?
A: Its outcome is “inactive”.

Q: With `O=C(O)C(F)(F)C(F)(F)C(F)(F)C(F)(F)C(F)(F)C(F)(F)C(F)(F)C(F)(F)C(F)(F)C(F)(F)C(F)(F)C(F)(F)C(F)(F)F` as the compound, how does the outcome read?
A: Its outcome is “inactive”.

Q: For `FC(F)(F)C(F)(F)C(F)(F)C(F)(F)CCI`, which outcome is on record?
A: Its outcome is “inactive”.

Q: With `Cc1ccc(S(=O)(=O)NCl)cc1` as the compound, how does the outcome read?
A: The outcome was “inactive”.

Q: Which outcome does the source give for `C=CC(=O)OCC(F)(F)C(F)(F)C(F)(F)C(F)(F)C(F)(F)C(F)(F)C(F)(F)F` here?
A: Its outcome is “inactive”.

Q: For `C#C[C@]1(O)CC[C@H]2[C@@H]3CCc4cc(OC)ccc4[C@H]3CC[C@@]21C`, which outcome is on record?
A: Its outcome is “inactive”.

Q: Which outcome does the source give for `O=C(O)C(F)(F)C(F)(F)OC(F)(F)F` here?
A: Its outcome is “inactive”.

Q: With `CCCCCCCCCCCCCCCC[N+](C)(C)Cc1ccccc1` as the compound, how does the outcome read?
A: The outcome was “inactive”.

Q: For `CCO[Si](CCC(F)(F)C(F)(F)C(F)(F)C(F)(F)C(F)(F)C(F)(F)F)(OCC)OCC`, which outcome is on record?
A: Its outcome is “inactive”.

Q: Which outcome does the source give for `c1ccc(B(c2ccccc2)c2ccccc2)cc1` here?
A: Its outcome is “inactive”.

Q: With `C=C(C)C(=O)OCCC(F)(F)C(F)(F)C(F)(F)C(F)(F)C(F)(C(F)(F)F)C(F)(F)F` as the compound, how does the outcome read?
A: The outcome was “inactive”.

Q: Which outcome does the source give for `COC(=O)C1CCC(C(=O)OC)CC1` (stereo not given) here?
A: Its outcome is “inactive”.

Q: With `CC(C)OC(=O)c1ccccc1C(=O)OC(C)C` as the compound, how does the outcome read?
A: Its outcome is “inactive”.

Q: With `CCCCCCC(C)OC(=O)CCCCC(=O)OC(C)CCCCCC` (stereo not given) as the compound, how does the outcome read?
A: The outcome was “inactive”.

Q: Which outcome does the source give for `C=CC(F)(F)C(F)(F)C(F)(F)C(F)(F)C(F)(F)C(F)(F)C(F)(F)C(F)(F)F` here?
A: The outcome was “inactive”.

Q: Which outcome does the source give for `C(=C(c1ccccc1)c1ccccc1)c1ccccc1` here?
A: The outcome was “inactive”.

Q: For `O=C(O)C(F)(F)C(F)(F)C(F)(F)F`, which outcome is on record?
A: The outcome was “inactive”.

Q: For `OC[C@@H](O)[C@@H](O)[C@H](O)[C@@H](O)CO`, which outcome is on record?
A: Its outcome is “inactive”.

Q: Which outcome does the source give for `O=C(OCCOCCOCCOC(=O)c1ccccc1)c1ccccc1` here?
A: Its outcome is “inactive”.

Q: Which outcome does the source give for `OCC(F)(F)C(F)(F)C(F)(F)F` here?
A: Its outcome is “inactive”.

Q: For `O=C(CC(=O)C(F)(F)C(F)(F)F)C(F)(F)F`, which outcome is on record?
A: Its outcome is “inactive”.

Q: Which outcome does the source give for `Oc1ccc(Nc2ccccc2)cc1` here?
A: Its outcome is “inactive”.

Q: With `COC(=O)CCC(F)(F)C(F)(F)C(F)(F)C(F)(F)F` as the compound, how does the outcome read?
A: The outcome was “inactive”.

Q: For `CCCCCCCOC(=O)c1ccccc1C(=O)OCCCCCCC`, which outcome is on record?
A: Its outcome is “inactive”.

Q: With `OCC(F)(F)C(F)(F)C(F)(F)C(F)(F)C(F)(F)C(F)F` as the compound, how does the outcome read?
A: Its outcome is “inactive”.

Q: Which outcome does the source give for `FC(F)(F)C(F)(F)C(F)(F)C(F)(F)C(F)(F)C(F)(F)CC1CO1` (stereo not given) here?
A: The outcome was “inactive”.

Q: For `CC/C=C\CCOC(=O)c1ccccc1`, which outcome is on record?
A: Its outcome is “inactive”.

Q: For `CS(C)(=O)=O`, which outcome is on record?
A: The outcome was “inactive”.

Q: Which outcome does the source give for `C=CC(F)(F)C(F)(F)C(F)(F)C(F)(F)C(F)(F)C(F)(F)C(F)(F)C(F)(F)C=C` here?
A: The outcome was “inactive”.

Target: Signal transducer and activator of transcription 3 (Homo sapiens) (UniProt P40763)
Sequence (P40763 whole entry, looked up): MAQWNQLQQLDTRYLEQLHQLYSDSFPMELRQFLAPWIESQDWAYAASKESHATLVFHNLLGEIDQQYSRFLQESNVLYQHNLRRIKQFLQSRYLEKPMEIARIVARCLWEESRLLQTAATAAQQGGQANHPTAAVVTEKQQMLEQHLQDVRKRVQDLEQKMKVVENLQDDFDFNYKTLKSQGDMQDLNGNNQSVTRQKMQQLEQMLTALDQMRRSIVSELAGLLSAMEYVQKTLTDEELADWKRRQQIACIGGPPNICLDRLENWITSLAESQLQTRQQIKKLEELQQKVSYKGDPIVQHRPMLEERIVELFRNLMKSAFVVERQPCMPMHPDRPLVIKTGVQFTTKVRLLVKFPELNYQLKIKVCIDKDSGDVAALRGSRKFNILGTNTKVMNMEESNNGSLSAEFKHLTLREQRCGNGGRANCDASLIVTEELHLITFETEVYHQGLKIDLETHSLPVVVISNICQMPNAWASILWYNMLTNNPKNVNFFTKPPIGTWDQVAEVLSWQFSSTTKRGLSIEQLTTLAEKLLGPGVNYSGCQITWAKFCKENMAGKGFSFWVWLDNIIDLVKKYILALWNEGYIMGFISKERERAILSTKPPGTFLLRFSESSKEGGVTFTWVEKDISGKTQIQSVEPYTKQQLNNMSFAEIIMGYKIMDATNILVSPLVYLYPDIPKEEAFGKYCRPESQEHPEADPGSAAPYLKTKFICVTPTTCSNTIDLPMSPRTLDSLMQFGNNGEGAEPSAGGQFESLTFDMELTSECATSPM
Assay: ATG_STAT3_CIS: Attagene CIS-FACTORIAL HepG2 Assay for human Signal Transducer and Activator of Transcription 3 (STAT3) (AID 2282963)
Details: HepG2, Attagene cis-factorial STAT3 reporter transcription; actives raise or lower the signal
Outline: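 Values derive from bidirectional fits relative to DMSO of reporter mRNA levels, measured by RT-PCR with capillary electrophoresis, in HepG2 cells carrying transiently transfected cis-regulated reporter units and exposed 24 h.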

Q: With `O=C(O)C(F)(OC(F)(F)C(F)(OC(F)(F)C(F)(OC(F)(F)C(F)(F)C(F)(F)F)C(F)(F)F)C(F)(F)F)C(F)(F)F` (stereo not given) as the compound, how does the outcome read?
A: The outcome was “inactive”.

Q: For `O=C(O)C(F)(F)C(F)(F)C(F)(F)C(F)(F)C(F)(F)C(F)(F)C(F)(F)C(F)(F)Cl`, which outcome is on record?
A: The outcome was “inactive”.

Q: Which outcome does the source give for `c1ccc(-c2ccccc2-c2ccccc2)cc1` here?
A: Its outcome is “inactive”.

Q: With `CNC(=S)NC` as the compound, how does the outcome read?
A: Its outcome is “inactive”.

Q: Which AC50 does the source give for `OCCCC(F)(F)C(F)(F)C(F)(F)C(F)(F)C(F)(F)C(F)(F)C(F)(F)F` here?
A: The AC50 was 78.9 µM (active).

Q: And the outcome?
A: Its outcome is “inactive”.

Q: Which outcome does the source give for `CCN(CC)c1ccc2c(C)cc(=O)oc2c1` here?
A: Its outcome is “inactive”.

Q: For `O=C(O)C(F)(F)C(F)(F)C(F)(F)C(F)(F)C(F)(F)C(F)(F)C(F)(F)C(F)(F)C(F)(F)C(F)(F)C(F)(F)C(F)(F)C(F)(F)F`, which outcome is on record?
A: The outcome was “inactive”.

Q: Which outcome does the source give for `FC(F)(F)C(F)(F)C(F)(F)C(F)(F)CCI` here?
A: The outcome was “inactive”.

Q: With `Cc1ccc(S(=O)(=O)NCl)cc1` as the compound, how does the outcome read?
A: Its outcome is “inactive”.

Q: With `C=CC(=O)OCC(F)(F)C(F)(F)C(F)(F)C(F)(F)C(F)(F)C(F)(F)C(F)(F)F` as the compound, how does the outcome read?
A: Its outcome is “inactive”.

Q: Which outcome does the source give for `C#C[C@]1(O)CC[C@H]2[C@@H]3CCc4cc(OC)ccc4[C@H]3CC[C@@]21C` here?
A: The outcome was “inactive”.

Q: Which outcome does the source give for `O=C(O)C(F)(F)C(F)(F)OC(F)(F)F` here?
A: Its outcome is “inactive”.

Q: With `CCCCCCCCCCCCCCCC[N+](C)(C)Cc1ccccc1` as the compound, how does the outcome read?
A: Its outcome is “inactive”.

Q: For `CCO[Si](CCC(F)(F)C(F)(F)C(F)(F)C(F)(F)C(F)(F)C(F)(F)F)(OCC)OCC`, which outcome is on record?
A: The outcome was “inactive”.

Q: With `c1ccc(B(c2ccccc2)c2ccccc2)cc1` as the compound, how does the outcome read?
A: Its outcome is “inactive”.

Q: With `C=C(C)C(=O)OCCC(F)(F)C(F)(F)C(F)(F)C(F)(F)C(F)(C(F)(F)F)C(F)(F)F` as the compound, how does the outcome read?
A: The outcome was “inactive”.

Q: For `COC(=O)C1CCC(C(=O)OC)CC1` (stereo not given), which outcome is on record?
A: Its outcome is “inactive”.

Q: Which outcome does the source give for `CC(C)OC(=O)c1ccccc1C(=O)OC(C)C` here?
A: Its outcome is “inactive”.

Q: Which outcome does the source give for `CCCCCCC(C)OC(=O)CCCCC(=O)OC(C)CCCCCC` (stereo not given) here?
A: Its outcome is “inactive”.

Q: Which outcome does the source give for `C=CC(F)(F)C(F)(F)C(F)(F)C(F)(F)C(F)(F)C(F)(F)C(F)(F)C(F)(F)F` here?
A: The outcome was “inactive”.

Q: With `C(=C(c1ccccc1)c1ccccc1)c1ccccc1` as the compound, how does the outcome read?
A: The outcome was “inactive”.

Q: With `O=C(O)C(F)(F)C(F)(F)C(F)(F)F` as the compound, how does the outcome read?
A: Its outcome is “inactive”.

Q: For `OC[C@@H](O)[C@@H](O)[C@H](O)[C@@H](O)CO`, which outcome is on record?
A: Its outcome is “inactive”.

Q: With `O=C(OCCOCCOCCOC(=O)c1ccccc1)c1ccccc1` as the compound, how does the outcome read?
A: The outcome was “inactive”.

Q: Which outcome does the source give for `OCC(F)(F)C(F)(F)C(F)(F)F` here?
A: The outcome was “inactive”.

Q: Which outcome does the source give for `O=C(CC(=O)C(F)(F)C(F)(F)F)C(F)(F)F` here?
A: Its outcome is “inactive”.

Q: With `Oc1ccc(Nc2ccccc2)cc1` as the compound, how does the outcome read?
A: The outcome was “inactive”.

Q: Which outcome does the source give for `COC(=O)CCC(F)(F)C(F)(F)C(F)(F)C(F)(F)F` here?
A: The outcome was “inactive”.

Q: With `CCCCCCCOC(=O)c1ccccc1C(=O)OCCCCCCC` as the compound, how does the outcome read?
A: The outcome was “inactive”.

Q: With `OCC(F)(F)C(F)(F)C(F)(F)C(F)(F)C(F)(F)C(F)F` as the compound, how does the outcome read?
A: The outcome was “inactive”.

Q: For `FC(F)(F)C(F)(F)C(F)(F)C(F)(F)C(F)(F)C(F)(F)CC1CO1` (stereo not given), which outcome is on record?
A: The outcome was “inactive”.

Q: Which outcome does the source give for `CC/C=C\CCOC(=O)c1ccccc1` here?
A: The outcome was “inactive”.

Q: With `CS(C)(=O)=O` as the compound, how does the outcome read?
A: Its outcome is “inactive”.

Q: For `C=CC(F)(F)C(F)(F)C(F)(F)C(F)(F)C(F)(F)C(F)(F)C(F)(F)C(F)(F)C=C`, which outcome is on record?
A: Its outcome is “inactive”.
